# Laboratory results from PubChem BioAssay (NCATS).
# Inconclusive results are not listed. Activity calls are given as the source filed them. Unless noted, the call rests on the fitted dose curve; in most records, active means well fitted curve in the direction sought with a large enough effect; inconclusive means small, poorly fitted or top-dose-only effect, or another doubt; inactive means no such curve, though single readings can be large; an effect the other way counts as inactive or inconclusive.
# Tests used:
# [1] = target: N-terminal Xaa-Pro-Lys N-methyltransferase 1 (Homo sapiens) (UniProt Q9BV86); assay: Confirmatory qHTS for Inhibitors of N-terminal methyltransferase 1 (NTMT1): MTaseGlo Assay (AID 1645874); further: nearly all actives have a fitted effect of over 65% in size; further: potency means the concentration at half of the fitted maximal effect
# Chain of N-terminal Xaa-Pro-Lys N-methyltransferase 1 (Homo sapiens) (Q9BV86 whole entry, looked up): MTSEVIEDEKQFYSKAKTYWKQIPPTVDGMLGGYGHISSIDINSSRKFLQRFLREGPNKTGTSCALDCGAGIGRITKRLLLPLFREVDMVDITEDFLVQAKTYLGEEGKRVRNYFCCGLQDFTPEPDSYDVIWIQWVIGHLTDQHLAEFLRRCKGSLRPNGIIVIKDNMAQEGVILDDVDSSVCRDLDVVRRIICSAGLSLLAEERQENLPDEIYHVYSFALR
# Outline: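 Inhibition was derived from luminescence after SAH-to-ATP conversion, scaled between no-enzyme and DMSO wells, then fitted by 4-parameter Hill. Conditions: 125 nM NTMT1, 100 uM SAM, 1 uM SPKRIA, 30 min RT.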
# [2] = target: Bile acid receptor (Homo sapiens) (UniProt Q96RI1); assay: qHTS assay for small molecule antagonists of farnesoid X receptor signaling (AID 588526; calls by dose curve; further: on the % scale 0 is the no-effect control and ±100 the full control effect)
# Chain of Bile acid receptor (Homo sapiens) (Q96RI1 whole entry, looked up): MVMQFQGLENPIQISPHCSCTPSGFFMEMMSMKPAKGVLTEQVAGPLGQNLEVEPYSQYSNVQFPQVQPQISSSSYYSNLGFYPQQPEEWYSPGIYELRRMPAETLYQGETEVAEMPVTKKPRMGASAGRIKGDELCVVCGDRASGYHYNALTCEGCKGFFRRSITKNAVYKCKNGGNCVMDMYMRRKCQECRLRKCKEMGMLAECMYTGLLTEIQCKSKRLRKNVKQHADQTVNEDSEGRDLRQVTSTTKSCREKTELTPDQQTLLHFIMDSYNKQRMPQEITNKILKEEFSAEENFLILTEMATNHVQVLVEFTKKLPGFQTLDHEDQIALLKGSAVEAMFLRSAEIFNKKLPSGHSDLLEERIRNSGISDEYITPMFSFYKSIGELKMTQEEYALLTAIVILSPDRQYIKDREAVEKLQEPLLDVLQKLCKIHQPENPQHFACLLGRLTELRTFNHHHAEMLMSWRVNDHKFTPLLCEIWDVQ
# Outline: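 Beta-lactamase reporter antagonist mode: HEK293T FXR-UAS-bla cells, titrated compound, CDCA stimulation, 16 h 37 C, CCF4 dye 2 h RT. Data normalized to CDCA 50 uM and DMSO; Hill-fit IC50.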
# [3] = target: Glucocorticoid receptor (Homo sapiens) (UniProt P04150); assay: qHTS assay for small molecule agonists of glucocorticoid receptor signaling (AID 588532; active means well fitted curve in the direction sought with a large enough effect in the signal ratio, with a control signal flat; the % refers to the signal ratio;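 further: 100% = dexamethasone at 0.1 µM and 0% = DMSO only wells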); details: HeLa MMTV-bla, beta-lactamase ratio, agonist, 18 h; stronger effect = higher value; percent of dexamethasone control, DMSO zero
# Chain of Glucocorticoid receptor (Homo sapiens) (P04150 whole entry, looked up): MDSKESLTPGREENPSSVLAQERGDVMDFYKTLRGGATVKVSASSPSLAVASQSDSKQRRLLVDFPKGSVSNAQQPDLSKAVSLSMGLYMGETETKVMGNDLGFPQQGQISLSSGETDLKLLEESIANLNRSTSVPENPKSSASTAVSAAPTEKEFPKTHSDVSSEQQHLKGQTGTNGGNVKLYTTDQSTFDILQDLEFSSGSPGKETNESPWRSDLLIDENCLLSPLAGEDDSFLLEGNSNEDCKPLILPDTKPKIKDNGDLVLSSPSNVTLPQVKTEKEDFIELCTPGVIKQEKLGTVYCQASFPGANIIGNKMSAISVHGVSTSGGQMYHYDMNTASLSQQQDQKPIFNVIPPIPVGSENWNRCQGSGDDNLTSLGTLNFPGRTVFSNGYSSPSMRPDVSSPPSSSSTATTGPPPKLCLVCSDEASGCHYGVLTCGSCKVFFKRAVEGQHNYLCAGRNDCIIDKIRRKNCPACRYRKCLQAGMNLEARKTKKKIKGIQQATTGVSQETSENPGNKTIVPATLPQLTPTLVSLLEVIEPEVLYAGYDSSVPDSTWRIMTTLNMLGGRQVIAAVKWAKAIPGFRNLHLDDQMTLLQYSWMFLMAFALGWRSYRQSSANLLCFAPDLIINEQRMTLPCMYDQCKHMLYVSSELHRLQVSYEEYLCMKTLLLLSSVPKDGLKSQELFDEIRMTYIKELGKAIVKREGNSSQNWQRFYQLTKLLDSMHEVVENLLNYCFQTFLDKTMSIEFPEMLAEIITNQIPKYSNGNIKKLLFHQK
# Outline: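 Quantitative HTS using CellSensor MMTV-bla HeLa cells in charcoal/dextran-treated serum; compounds tested up to 92 uM. After 18 h at 37 C, CCF4 dye reported reporter induction.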
# [4] = qHTS assay for small molecule antagonists of peroxisome proliferator-activated receptor delta signaling (AID 588535; active means well fitted inhibition curve with a large enough effect in the signal ratio, with a control signal flat, not every such curve was filed as active; the % refers to the signal ratio;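 on max response: cells co-treated with a PPAR-delta agonist as stimulator during compound exposure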); details: HEK293T PPARd-UAS-bla, beta-lactamase FRET ratio, 18 h; 460 nm channel
# Outline: (§1)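 Titrations were run on PPAR-delta-UAS-bla HEK293T cells in charcoal/dextran-stripped serum, incubated 18 h at 37 C. CCF4 fluorescence (460/530 nm) after 2 h RT; Hill equation yields IC50 and maximal response.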
# [5] = target: Peroxisome proliferator-activated receptor delta (Homo sapiens) (UniProt Q03181); assay: as above
# Outline: as §1
# [6] = target: Peroxisome proliferator-activated receptor gamma (Homo sapiens) (UniProt P37231); assay: qHTS assay for small molecule antagonists of peroxisome proliferator-activated receptor gamma signaling (AID 588537; active means well fitted inhibition curve with a large enough effect in the signal ratio, with a control signal flat, not every such curve was filed as active; the % refers to the signal ratio;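 further: reporter cells co-stimulated with 50 nM rosiglitazone agonist during compound treatment; % of control where 0% means no effect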)
# Chain of Peroxisome proliferator-activated receptor gamma (Homo sapiens) (P37231 whole entry, looked up): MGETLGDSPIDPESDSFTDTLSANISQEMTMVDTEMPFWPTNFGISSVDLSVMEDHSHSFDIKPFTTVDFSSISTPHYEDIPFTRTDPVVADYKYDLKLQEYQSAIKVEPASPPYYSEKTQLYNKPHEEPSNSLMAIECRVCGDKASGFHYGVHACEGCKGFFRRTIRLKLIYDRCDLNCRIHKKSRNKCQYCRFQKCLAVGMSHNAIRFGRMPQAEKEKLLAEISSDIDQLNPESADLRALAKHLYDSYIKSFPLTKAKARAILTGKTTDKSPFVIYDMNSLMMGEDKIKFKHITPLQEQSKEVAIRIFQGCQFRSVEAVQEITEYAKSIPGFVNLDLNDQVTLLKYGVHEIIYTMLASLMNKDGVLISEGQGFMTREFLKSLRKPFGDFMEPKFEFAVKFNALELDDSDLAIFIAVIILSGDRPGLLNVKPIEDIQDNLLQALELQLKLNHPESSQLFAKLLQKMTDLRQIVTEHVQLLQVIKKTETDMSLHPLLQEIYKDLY
# Outline: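 Antagonist-mode β-lactamase reporter screen run as a titration series. HEK293 PPARγ-UAS-bla cells are stimulated with rosiglitazone (50 nM final) for 16 h, then CCF4 is read at 460/530 nm. Data are scaled between DMSO and rosiglitazone and fitted to the Hill equation.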
# [7] = target: Vitamin D3 receptor (Homo sapiens) (UniProt P11473); assay: qHTS assay for small molecule antagonists of vitamin D receptor signaling (AID 588541; calls by dose curve;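 further: receptor activated by calcitriol during compound treatment; series mostly up to about 77 µM; on the % scale 0 is the no-effect control and ±100 the full control effect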)
# Chain of Vitamin D3 receptor (Homo sapiens) (P11473 whole entry, looked up): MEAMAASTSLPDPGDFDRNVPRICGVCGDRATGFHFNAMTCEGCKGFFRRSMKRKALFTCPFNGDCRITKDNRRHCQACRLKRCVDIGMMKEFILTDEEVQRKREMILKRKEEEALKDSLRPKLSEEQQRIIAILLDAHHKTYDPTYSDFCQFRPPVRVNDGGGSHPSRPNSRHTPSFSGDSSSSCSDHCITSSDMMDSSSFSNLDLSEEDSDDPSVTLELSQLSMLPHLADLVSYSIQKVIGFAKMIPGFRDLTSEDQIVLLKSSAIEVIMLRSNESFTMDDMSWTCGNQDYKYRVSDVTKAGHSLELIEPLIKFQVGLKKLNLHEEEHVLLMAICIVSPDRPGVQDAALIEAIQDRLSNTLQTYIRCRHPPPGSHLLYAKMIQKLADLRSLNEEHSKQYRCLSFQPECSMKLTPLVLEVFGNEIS
# Outline: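 Antagonist-mode beta-lactamase reporter assay: HEK293T VDR-UAS-bla cells were exposed to titrated compound alongside 1-alpha,25-dihydroxyvitamin D3 at 3 nM final for 16 h. Values were normalized to the 50 nM agonist control and DMSO basal, with IC50 and efficacy from Hill equation fits.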
# [8] = target: Vitamin D3 receptor (Homo sapiens) (UniProt P11473); assay: qHTS assay for small molecule agonists of vitamin D receptor signaling (AID 588543; calls by dose curve;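 further: 0% = DMSO basal and 100% = reference agonist control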)
# Outline: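 VDR-UAS-bla HEK293T cells, 2000/well, 2% charcoal-stripped FBS; compound titration 16 h at 37 C; CCF4 beta-lactamase ratio read. Normalized to 50 nM 1-alpha,25-dihydroxyvitamin D3 (100%) and DMSO; Hill fit gives EC50, efficacy.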
# [9] = qHTS assay for small molecule agonists of retinoid X receptor alpha signaling (AID 588544; calls by dose curve;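 on activation: 0% = DMSO basal wells and 100% = reference agonist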); details: HEK293T RXRa-UAS-bla, beta-lactamase reporter, 18 h; 530 nm emission
# [10] = target: Retinoic acid receptor RXR-alpha (Homo sapiens) (UniProt P19793); assay: as above
# Chain of Retinoic acid receptor RXR-alpha (Homo sapiens) (P19793 whole entry, looked up): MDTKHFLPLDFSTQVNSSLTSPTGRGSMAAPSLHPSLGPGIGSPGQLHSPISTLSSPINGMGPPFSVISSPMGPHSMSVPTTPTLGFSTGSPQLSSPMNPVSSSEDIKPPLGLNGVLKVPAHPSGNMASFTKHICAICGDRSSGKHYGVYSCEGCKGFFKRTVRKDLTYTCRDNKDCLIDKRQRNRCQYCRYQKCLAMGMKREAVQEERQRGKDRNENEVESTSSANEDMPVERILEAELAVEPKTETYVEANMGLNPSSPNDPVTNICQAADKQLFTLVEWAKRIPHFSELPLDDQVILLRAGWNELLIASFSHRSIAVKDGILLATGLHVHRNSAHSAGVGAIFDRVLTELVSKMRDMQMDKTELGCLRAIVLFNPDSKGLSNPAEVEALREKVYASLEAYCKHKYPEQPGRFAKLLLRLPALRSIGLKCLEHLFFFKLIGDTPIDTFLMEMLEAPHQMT
# [11] = target: Thyroid hormone receptor beta (Homo sapiens) (UniProt P10828); assay: qHTS assay for small molecule agonists of thyroid hormone receptor beta signaling (AID 588545; calls by dose curve)
# Chain of Thyroid hormone receptor beta (Homo sapiens) (P10828 whole entry, looked up): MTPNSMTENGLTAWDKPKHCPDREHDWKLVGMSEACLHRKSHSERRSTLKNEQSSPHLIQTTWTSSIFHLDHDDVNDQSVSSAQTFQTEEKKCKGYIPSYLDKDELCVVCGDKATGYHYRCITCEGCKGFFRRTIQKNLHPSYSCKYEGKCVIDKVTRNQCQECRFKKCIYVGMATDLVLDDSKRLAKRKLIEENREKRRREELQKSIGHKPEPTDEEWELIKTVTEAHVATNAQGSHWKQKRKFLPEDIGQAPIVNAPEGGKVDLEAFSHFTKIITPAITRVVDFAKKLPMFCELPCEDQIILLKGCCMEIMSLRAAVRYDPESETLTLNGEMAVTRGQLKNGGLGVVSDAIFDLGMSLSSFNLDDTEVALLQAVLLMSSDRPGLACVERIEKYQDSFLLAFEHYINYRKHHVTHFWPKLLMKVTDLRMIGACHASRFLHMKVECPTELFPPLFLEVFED
# Outline: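 In this cell-based screen, titrated compounds act on HEK 293 cells held in medium with 2% charcoal/dextran FBS, NEAA and pyruvate for 18 hrs at 37 C. Responses are expressed relative to T3 (10 nM) as 100% and basal DMSO as 0%.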
# [12] = target: Thyroid hormone receptor beta (Homo sapiens) (UniProt P10828); assay: qHTS assay for small molecule antagonists of thyroid hormone receptor beta signaling (AID 588547; active means well fitted inhibition curve with a large enough effect in the signal ratio, with a control signal flat, not every such curve was filed as active; the % refers to the signal ratio;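 further: cells stimulated with 0.4 nM T3 agonist during compound exposure; series mostly up to about 77 µM; on the % scale 0 is the no-effect control and ±100 the full control effect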); details: TR-UAS-bla HEK293, beta-lactamase ratio, antagonist mode, 18 h
# Outline: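 Inhibition of T3-driven (0.4nM final) beta-lactamase reporter activity was measured over 0.59 nM to 92 uM compound after 18 h at 37 C. The cells were GripTite HEK293 TR-UAS-bla in charcoal/dextran-stripped serum, with CCF4 ratio read-out and IC50 from Hill fits.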
# [13] = target: Luciferin 4-monooxygenase (Photinus pyralis) (UniProt P08659); assay: Biochemical firefly luciferase enzyme assay for NPC (AID 624030);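 further: purified P. pyralis luciferase at 10 nM with luciferin and ATP substrate; series mostly up to about 59 µM; 0% = DMSO and -100% = full luciferase inhibition by PTC124 control; nearly all actives have a fitted effect of over 70% in size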
# Outline: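 Direct inhibition of firefly luciferase enzyme (10 nM final, 50 mM Tris Acetate) assessed by luminescence within 5 minutes. Percent activity scaled between DMSO and PTC124 positive control, with concentration-effect curves classified by fit quality and response.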
# [14] = qHTS assay for small molecule agonists of the antioxidant response element (ARE) signaling pathway (AID 651741; active means well fitted activation curve with a large enough effect in the signal ratio; the % refers to the signal ratio; further: potency means the concentration at half of the fitted maximal effect)
# Outline: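 Beta-lactamase reporter under ARE control in HepG2 cells, 2,000 per well, was induced by 16 h compound treatment at 37 C. Read-out was fluorescence from LiveBLAzer B/G FRET substrate after 2 h at room temperature.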
# [15] = qHTS assay for small molecule activators of the p53 signaling pathway (AID 651743; active means well fitted activation curve with a large enough effect in the signal ratio, not every such curve was filed as active; the % refers to the signal ratio; further: series mostly up to about 92 µM; % of control where 0% means no effect); details: HCT-116 p53RE-bla, beta-lactamase FRET ratio, 16 h; stronger effect = higher value
# Outline: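 After 16 hours compound treatment at 37 C, HCT-116 cells stably expressing p53RE-driven beta-lactamase were loaded with LiveBLAzer B/G FRET substrate for 2 hours at room temperature. Fluorescence intensity served as the p53 activation read-out.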
# [16] = qHTS assay for environmental chemicals that activate the Aryl hydrocarbon Receptor (AhR) signaling pathway (AID 651777); details: 1A2-DRE human hepatoma cells, luciferase, 24 h; stronger effect = higher value; further: % of control where 0% means no effect; nearly all actives have a fitted effect of over 15% in size
# Outline: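 Luminescence read-out: One-Glo added for 30 min at RT after 24 hr compound treatment (37 C, 5% CO2) of human hepatoma cells expressing a DRE/CYP1A2 promoter–luciferase reporter; increased signal indicates AhR activation.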
# [17] = target: Peroxisome proliferator-activated receptor alpha (Homo sapiens) (UniProt Q07869); assay: qHTS assay for small molecule agonists of the peroxisome proliferator-activated receptor alpha (PPARalpha) signaling pathway (AID 651778); details: PathHunter PPARalpha complementation, chemiluminescence, 6 h; stronger effect = higher value; further: % of control where 0% means no effect
# Chain of Peroxisome proliferator-activated receptor alpha (Homo sapiens) (Q07869 whole entry, looked up): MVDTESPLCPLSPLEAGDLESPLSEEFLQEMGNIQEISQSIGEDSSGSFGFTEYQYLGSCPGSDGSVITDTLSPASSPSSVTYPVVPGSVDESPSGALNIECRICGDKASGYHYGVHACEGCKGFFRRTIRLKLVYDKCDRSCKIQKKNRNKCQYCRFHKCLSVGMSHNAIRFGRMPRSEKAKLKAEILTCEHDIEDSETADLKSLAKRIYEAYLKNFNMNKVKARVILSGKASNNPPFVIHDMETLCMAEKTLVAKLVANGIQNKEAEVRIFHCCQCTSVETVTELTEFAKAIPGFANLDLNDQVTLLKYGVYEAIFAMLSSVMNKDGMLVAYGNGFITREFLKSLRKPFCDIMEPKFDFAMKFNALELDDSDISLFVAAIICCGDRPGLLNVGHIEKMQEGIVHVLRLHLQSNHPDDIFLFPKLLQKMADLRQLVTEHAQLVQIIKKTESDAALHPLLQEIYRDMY
# Outline: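 Chemiluminescence from complemented enzyme reported PPARalpha activation in cells after 6 hr of compound treatment at 37 C. The detection reagent was incubated for 60 min at room temperature, and compounds were scored as agonists.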
# [18] = qHTS assay for small molecule agonists of the antioxidant response element (ARE) signaling pathway measured by Nrf2-dependant transcriptional activity - cell viability counter screen (AID 720653; active means well fitted curve in the direction sought with a large enough effect in the repeat runs; an effect the other way counts as inactive or inconclusive; further: on the % scale 0 is the no-effect control and ±100 the full control effect); details: ARE-bla HepG2 viability, CellTiter-Glo ATP luminescence, 16 h; stronger effect = lower value
# Outline: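 Cytotoxicity counter screen: intracellular ATP quantified by CellTiter-Glo luminescence in the same ARE-bla HepG2 plates, after 16 h compound exposure and a 2 h beta-lactamase substrate step.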
# [19] = qHTS Assay for Identifying Gametocytocidal Compounds (AID 743244);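 further: on the % scale 0 is the no-effect control and ±100 the full control effect; actives lower the fluorescent signal which means gametocytes are killed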; details: P. falciparum 3D7 stage III-V gametocytes, alamarBlue, 72 h; max response: stronger effect = lower value
# Outline: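 Using 20,000 stage III–V 3D7 gametocytes per well, compounds were incubated 72 h under 37 °C/5% CO2. Viability was then assessed by 24 h alamarBlue reduction, measured fluorometrically at 525/598 nm.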
# [20] = qHTS assay for cell viability of HEK293 cells (AID 743288); details: ATP luminescence (CellTiter-Glo), 18 h, stronger effect = lower value; further: on the % scale 0 is the no-effect control and ±100 the full control effect; nearly all actives have a fitted effect of over 50% in size
# Outline: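 Steps: plate 2,000 parental HEK293 cells per well; incubate ≥5 h, 37 C; add compounds in DMSO; incubate 18 h, 37 C; add CellTiter-Glo; wait 30 min at room temperature; read luminescence.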
# [21] = qHTS assay for cell viability of the p53RE-bla HCT-116 cell line (AID 743292); further: on the % scale 0 is the no-effect control and ±100 the full control effect; nearly all actives have a fitted effect of over 55% in size
# Outline: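 Luminescent ATP quantitation (CellTiter-Glo) served as the viability read-out; reagent was added after 16 h compound exposure at 37 C and read after 30 min at room temperature. Cells: p53RE-bla HCT-116, 4,000 per well.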
# [22] = target: Cytochrome P450 2C9 (Homo sapiens) (UniProt P11712); assay: Cytochrome P450 family 2 subfamily C member 9 (CYP2C9) small molecule antagonists: luciferase biochemical (cell-free) qHTS assay (AID 1645842; active means well fitted curve in the direction sought with a large enough effect in the repeat runs; an effect the other way counts as inactive or inconclusive; further: series mostly up to about 57 µM; on the % scale 0 is the no-effect control and ±100 the full control effect; nearly all actives have a fitted effect of over 55% in size)
# Chain of Cytochrome P450 2C9 (Homo sapiens) (P11712 whole entry, looked up): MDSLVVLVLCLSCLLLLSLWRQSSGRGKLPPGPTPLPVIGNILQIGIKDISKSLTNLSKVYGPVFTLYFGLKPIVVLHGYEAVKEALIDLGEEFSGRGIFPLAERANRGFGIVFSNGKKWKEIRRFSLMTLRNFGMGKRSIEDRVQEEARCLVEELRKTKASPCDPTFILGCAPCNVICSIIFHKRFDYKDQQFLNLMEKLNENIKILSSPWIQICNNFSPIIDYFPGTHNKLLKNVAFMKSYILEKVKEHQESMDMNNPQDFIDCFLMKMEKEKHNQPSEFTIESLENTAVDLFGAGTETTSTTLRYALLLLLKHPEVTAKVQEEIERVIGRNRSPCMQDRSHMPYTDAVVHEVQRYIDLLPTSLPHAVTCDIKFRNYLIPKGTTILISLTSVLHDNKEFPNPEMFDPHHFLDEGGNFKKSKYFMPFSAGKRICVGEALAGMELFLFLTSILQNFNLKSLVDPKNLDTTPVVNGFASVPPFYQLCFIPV
# Outline: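 P450-Glo CYP2C9 system: proluciferin substrate with enzyme in mix containing 0.4% BSA, 10 min at room temperature, then NADPH regeneration solution added and incubated 1 h at 37C. Detection reagent stopped reaction; luminescence read after 20 min as RLU.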
# [23] = target: Nuclear receptor subfamily 1 group I member 2 (Rattus norvegicus) (UniProt Q9R1A7); assay: qHTS assay for small molecule activators of the rat pregnane X receptor (rPXR) signaling pathway (AID 651751; call rule not given here; further: 0% is about no effect); details: rPXR reporter cells, luciferase (One-Glo), 24 h
# Chain of Nuclear receptor subfamily 1 group I member 2 (Rattus norvegicus) (Q9R1A7 whole entry, looked up): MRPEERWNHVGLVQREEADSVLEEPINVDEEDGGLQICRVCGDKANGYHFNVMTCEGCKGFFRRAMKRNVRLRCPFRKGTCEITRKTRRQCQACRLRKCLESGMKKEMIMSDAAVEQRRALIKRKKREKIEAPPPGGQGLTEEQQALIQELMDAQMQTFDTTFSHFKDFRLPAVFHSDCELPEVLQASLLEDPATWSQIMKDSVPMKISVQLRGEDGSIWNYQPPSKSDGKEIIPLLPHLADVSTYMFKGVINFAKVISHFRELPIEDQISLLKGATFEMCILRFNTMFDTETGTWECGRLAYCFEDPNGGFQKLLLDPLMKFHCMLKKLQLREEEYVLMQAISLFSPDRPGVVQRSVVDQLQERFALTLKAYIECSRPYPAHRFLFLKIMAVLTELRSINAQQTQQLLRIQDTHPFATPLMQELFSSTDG
compound,measurement,setting,value
CSc1ccc(/C=C/c2nc3ccccc3n2S(=O)(=O)c2cccc(Cl)c2)cc1,Potency,[1],8.51 µM (active)
O=C(Nc1onc2c1CCCC2)c1ccccc1,Potency,[1],inactive
CCCOC(=O)c1cc(O)c(O)c(O)c1,outcome,[2],inactive
same,activation,[3],-7.56% (inactive)
same,max response,[4],51.1%
same,outcome,[5],inactive
same,outcome,[6],inactive
same,outcome,[7],inactive
same,outcome,[8],inactive
same,max response,[9],14.7%
same,outcome,[10],inactive
same,outcome,[11],inactive
same,activity change % (negative = inhibition),[12],5.53% (inactive)
same,Potency,[13],inactive
same,Potency,[14],9.69 µM (active)
same,activation,[15],-0.803% (inactive)
same,activation,[16],4.88% (inactive)
same,max response,[17],0.0423% (inactive)
same,max response,[18],-15.7% (inactive)
same,max response,[19],14.7% (inactive)
same,max response,[20],-23.3% (inactive)
same,outcome,[21],inactive
same,Potency,[22],inactive
same,max response,[23],-2.93% (inactive)
